Sequences and labels used below:
B1: VH:VL chains; a variant is named by its letters at X, in order (parent)
chain 1: QVQLVQSGAEVKKPGASVKVSCKASGYTFTDYXMHWVRQAPGQGLEWMGXVNPNXXXTTYNQKFEGRVTMTTDTSTSTAYMELRSLRSDDTAVYYCARXNXLDXWGQGTTVTVSS
chain 2: DIQMTQSPSSLSASVGDRVTITCSVSSSVSSIYLHWYQQKPGKAPKLLIYSTSNLASGVPSRFSGSGSGTDFTLTISSLQPEDFATYYCQVYSGYPLTFGGGTKVEIK

Some of the results follow. No count for the full screen is at hand.

This assay covers variants of B1. Put plainly: yeast display scFab, FACS + sequencing. The conditions noted are these: with MET. The method in brief:
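For FACS, yeast displaying a heavy-chain CDR mutant scFab library were labelled with 1 nM HGFR-Fc and anti-Myc (PBSB, 1% milk, 3 h, room temperature), and the top 50% antigen-positive cells were gated. Input and round-3 sorted populations were deep sequenced in two replicates. The binding call was positive for sequences occurring in both antigen-positive samples and negative for sequences occurring only in input.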
As for DEETNSGA, the antigen binding call is “no binding”.
The same measure for AREGDDVA: “no binding”.
Consider YTGTSAVS, for which the antigen binding call is “no binding”.
Turning to YARRAAVS, the antigen binding call is recorded as “no binding”.
The result for YRGRAAVS reads “binds”.
The result for YRGGGSGS reads “binds”.
As for YKGAAFAD, the antigen binding call is given as “no binding”.
The same measure for YRGRGFAD: “binds”; for YRGRGYAY: “binds”.
For the variant YAAGGFAY, the antigen binding call is reported as “no binding”.
The result for YRGRGFAY reads “binds”.
For YRGGGFAD, the antigen binding call is on record as “binds”.
VATGDDVA: the antigen binding call is “no binding”.
In the case of SATKTVVV, the antigen binding call is “no binding”.
For VTGEDSGV, the antigen binding call is recorded as “no binding”.
Turning to YKGRGFAY, the antigen binding call is reported as “binds”.
The result for SKGASFAY reads “no binding”; that for DTGTGDSA, “no binding”.
As to DAGGGDVV, the antigen binding call is “no binding”.
On to VEGGNDGA, for which the antigen binding call was “no binding”.
With YAGGGDWA, the antigen binding call is “no binding”.
The same measure for YRKRGDVV: “binds”; for YRKGSSGV: “binds”.
Turning to YRKRGSLV, the antigen binding call is “binds”.
Turning to YRKRGSVV, the antigen binding call is recorded as “binds”.
For DREEGDVV, the antigen binding call was “no binding”.
The same measure for DAGGDDGA: “no binding”; for AARADAVY: “no binding”.
The same measure for DARETFLD: “no binding”.
Turning to SGREGDWD, the antigen binding call was “no binding”.
As for YRKGGSGV, the antigen binding call is “binds”.
In the case of YRKRGSGV, the antigen binding call is “binds”.
The result for YRKRGSLY reads “binds”; that for VRKGGSGV, “binds”.
The same measure for VEKGGSGV: “no binding”; for YRKRGVGV: “no binding”; for DGGGASSA: “no binding”.
With YTAGSDGA, the antigen binding call was “no binding”.
The same measure for SEARSDAD: “no binding”; for VEGGGDVY: “no binding”; for VAEKGDGV: “no binding”.
As for VTAGDDGV, the antigen binding call is “no binding”.
On to VGGGAAGF, for which the antigen binding call is “no binding”.
Take YARADDVF: the antigen binding call was “no binding”.
The same measure for YKRGSSGF: “binds”; for YKRGSAGF: “binds”.
The same measure for VKRGDDVV: “no binding”; for YKRGDAVF: “binds”.
As for YGTAAFGF, the antigen binding call is listed as “no binding”.
The same measure for YKKGAAGF: “binds”.
The result for FGKGGFGY reads “no binding”; that for YATEDSGF, “binds”.
The same measure for YARADSGD: “no binding”; for YKRGDSGF: “binds”; for YAARASGF: “no binding”.
Consider AGTKADVV chain 1 G108S, for which the antigen binding call is on record as “no binding”.
For VKGKGDVY, the antigen binding call was “no binding”.
In the case of DATGGSSY, the antigen binding call is “no binding”.
As to YKTKGSSY, the antigen binding call is “binds”.
As for YKGKGSLY, the antigen binding call is recorded as “binds”.
The result for YKGKGSSY reads “binds”; that for VGTKGSSA, “no binding”; that for FKGKGSAD, “binds”.
The result for YAGKTSAD reads “no binding”; that for YRGKSSAD, “binds”; that for FRGKGSAD, “binds”.
For the variant FKGRGSAA, the antigen binding call is “binds”.
The result for FRAKGSAD reads “binds”.
The result for DAAGASVD reads “no binding”; that for YTKGTSVA chain 1 E65K, “no binding”; that for DKEGGFGV, “no binding”.
Take DEGGTDGS: the antigen binding call is listed as “no binding”.
The result for SRATAYSD reads “no binding”; that for YRGKGSAD, “binds”; that for VEGAADVD, “no binding”.
For VTGGGASF, the antigen binding call was “no binding”.
The same measure for YRKGSSVS: “binds”; for YRKGGSVS: “binds”; for YRTRSSVS: “binds”.
For DTKGDSVS, the antigen binding call is recorded as “no binding”.
The same measure for YRKRGSVF: “binds”; for VEGTSSLD: “no binding”; for FAATDSVS: “no binding”.
In the case of YRGEGAVS, the antigen binding call is “binds”.
The result for FRGEGSVS reads “binds”; that for FKGEGFGS, “no binding”; that for FRGEGAVS, “binds”.
The result for VKEKGALD reads “no binding”; that for VRKRGALD, “binds”.
Consider VRRRGALD, for which the antigen binding call is “binds”.
The result for VRRGGALD reads “binds”; that for VEEEGALD, “no binding”.
The result for VTERSALD reads “no binding”; that for VGGTSALD, “no binding”; that for ATGEADAS, “no binding”.
The result for DAEATSWV reads “no binding”.
In the case of DTGTGAGD, the antigen binding call is on record as “no binding”.
The result for AEEKGSGD reads “no binding”; that for YRGKGAWA, “binds”; that for VRTEDDVA, “no binding”.
The same measure for VRTEDAWA: “binds”; for VKGKGASA: “no binding”.
Turning to YKGKGAWA, the antigen binding call is listed as “binds”.
The result for VRTEDSWA reads “no binding”.
As to YATKGAWA, the antigen binding call is reported as “no binding”.
The result for VRGKGASA reads “binds”; that for VARADSGV, “no binding”.
Regarding VEAGDAAV, the antigen binding call was “no binding”.
The same measure for YRGKGSWA: “binds”.
The same measure for YEGTGSWA: “no binding”.
The result for YKGKGSWA reads “binds”.
Take VEGGGAWA: the antigen binding call is recorded as “no binding”.
The result for VRGGDDWA reads “no binding”; that for VRGKGAWA, “binds”.
With YRGKSSWA, the antigen binding call was “binds”.
The result for DAARGDAA reads “no binding”.
YRGAGSGV: the antigen binding call is recorded as “binds”.
The same measure for YRGAGAWV: “binds”.
Consider YRGTGAGV, for which the antigen binding call is listed as “binds”.
As for VTGTGAGV, the antigen binding call is listed as “no binding”.
As to YRGAGAGV, the antigen binding call is “binds”.
As to DTGTGAGV, the antigen binding call is given as “no binding”.
The result for YETGNVWF reads “no binding”; that for DKEGGAVV, “no binding”.
For the variant DAGGGDWV, the antigen binding call was “no binding”.
With VTTRADVF, the antigen binding call is reported as “no binding”.
On to DGGRAFWF, for which the antigen binding call is “no binding”.
Take VARKGVGV: the antigen binding call is given as “no binding”.
The same measure for YRGAGALV: “binds”.
Turning to YTGTSDWV, the antigen binding call was “no binding”.
YKRRDAWV: the antigen binding call is reported as “no binding”.
The result for YARADSSV reads “no binding”; that for YTRGSAWV, “no binding”; that for YRRGSSSV, “binds”.
In the case of YKRGSAWV, the antigen binding call is on record as “binds”.
The result for YRRGSASV reads “binds”; that for YKRGSASV, “binds”.
The same measure for VKEADAWV: “no binding”; for SKKGDFWV: “no binding”.
Turning to VETEGDWD, the antigen binding call was “no binding”.
The result for VRAETDVY reads “no binding”.
The same measure for YRRGSSLV: “binds”; for DAEGDAGD: “no binding”.
The same measure for VKGRGAGS: “binds”; for VKGRASAS: “no binding”; for VKGRGSGS: “binds”.
Regarding VKGGSFGS, the antigen binding call is on record as “no binding”.
The same measure for VGGRGDGS: “no binding”.
As to VTEGGDVA, the antigen binding call is on record as “no binding”.
The result for YTTGGDWA reads “no binding”.
The result for DATGGSVD reads “no binding”; that for DTGGDDGF, “no binding”; that for YARADDAS, “no binding”.
The result for VRRGGSAA reads “binds”; that for VETGGAVA, “no binding”; that for VRTGGAAA, “binds”.
Take VEGEDAAA: the antigen binding call is given as “no binding”.
The result for VETGGAAA reads “no binding”; that for VRRGGAAA, “binds”.
Take VEGGGDWA: the antigen binding call is listed as “no binding”.
The result for VEGAASWF reads “no binding”; that for YRKGAASD, “binds”; that for YRKGSASD, “binds”.
The result for SRKGAASD reads “no binding”; that for VRAGDALV, “no binding”; that for VEAGDALV, “no binding”.
For the variant YTAGSALV, the antigen binding call is reported as “no binding”.
Regarding YRARGALV, the antigen binding call is given as “binds”.
Take VRARGALV: the antigen binding call is on record as “binds”.
For YRAKSALV, the antigen binding call was “binds”.
As to VGGTGDVF, the antigen binding call is reported as “no binding”.
The same measure for DGGADVGA: “no binding”; for DKGTDVGA: “no binding”.
As for FRRGGSGV, the antigen binding call is recorded as “binds”.
With FRRGGSGS, the antigen binding call is given as “binds”.
Turning to FRRGSSGD, the antigen binding call is “binds”.
The result for FRRGSSGS reads “binds”; that for FARGASGV, “no binding”; that for DAGAAAGD, “no binding”.
The same measure for DKREADVA: “no binding”; for FRAGGSAA: “binds”; for FKKGSSAA: “binds”.
As for FKGEGDAA, the antigen binding call is recorded as “no binding”.
Regarding VKRGSSAA, the antigen binding call is “binds”.
The result for FKKGSFGA reads “no binding”; that for FKGEDAVA, “no binding”.
Regarding FEEEGSAA, the antigen binding call is listed as “no binding”.
The result for FKKGSAVA reads “binds”; that for ATTKSDAA, “no binding”.
The result for SREAADWV reads “no binding”; that for DAGGGDVA, “no binding”.
The result for DARENAGY reads “no binding”; that for DEGTGALA, “no binding”; that for FKRGSSAA, “binds”.
Take FRRGSSAA: the antigen binding call was “binds”.
FRRGDSAA: the antigen binding call is “binds”.
Consider FRRGGSAA, for which the antigen binding call is “binds”.
The result for FKRKNSAA reads “no binding”; that for FGRGSSWA, “no binding”.
The result for DGERTAGV reads “no binding”.
With VREEGDGA, the antigen binding call is reported as “no binding”.
The result for VTTGGDGV reads “no binding”; that for YRAGGDWY, “binds”.
YRAGGYWY: the antigen binding call is given as “binds”.
With YRARGAWY, the antigen binding call is recorded as “binds”.
As for YTAGSDWY, the antigen binding call is “no binding”.
In the case of DRAGDDWY, the antigen binding call is reported as “no binding”.
On to YRAGGAWY, for which the antigen binding call is given as “binds”.
The result for DGGTSYSV reads “no binding”.
The result for SKEAGYSV reads “no binding”; that for VTGEDDAV, “no binding”.
The result for ATGANSLD reads “no binding”.

Values taken from the emibetuzumab library of Makowski et al. (2022).
